Active and inactive are the calls of the source. The rule behind the calls is not given here. Bounds are passed on as bounds.
Potency is the fitted concentration of half-maximal effect.

The experiment concerns HIV-1 nucleocapsid protein NCp7 (binding to TG oligonucleotide). Briefly: HIV Nucleocapsid (AID 346).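 Note: potency is for inhibitors that block NC binding and lower polarization.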 To be noted: HIV-1 NC / fluorescein-TGTGTGTG probe, fluorescence polarization. The procedure, abridged: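 Inhibition of nucleocapsid binding to single-stranded 5'-TGTGTGTG probe (10 nM) was measured by fluorescence polarization after 1 hr at room temperature with 100 nM protein under high-salt, zinc-containing, reducing conditions.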
As to `COCCn1c(=O)c(C)nc2cnc(N(C)C)nc21`, the Potency is > 20 µM (inactive).
As for `CN(C)c1ncc2nc(-c3ccc(Cl)cc3)c(=O)n(Cc3cccs3)c2n1`, the Potency was > 4 µM (inactive).
For `Cc1noc(C)c1-c1cc(NCc2cccs2)ncn1`, the Potency is > 20 µM (inactive).
With `COCCn1c(=O)c(-c2ccccc2)nc2cnc(N(C)C)nc21` the figure was > 20 µM (inactive).
The value for `Cc1nc2cnc(N3CCOCC3)nc2n(C)c1=O` was > 20 µM (inactive).
With `O=C(c1ccco1)N1CCC2(CCCN(c3ncccn3)C2)CC1` the figure was > 20 µM (inactive); with `c1ccc2c(NCCN3CCOCC3)nc(-c3ccoc3)nc2c1`, > 20 µM (inactive); with `CN(C)C(=O)c1ccc(-c2ccc3ncnc(NCc4cccs4)c3c2)cc1`, > 20 µM (inactive).
Regarding `COCCNc1nc(-c2ccc(C(=O)N(C)C)cc2)nc2ccccc12`, the Potency is > 20 µM (inactive).
With `O=C(Nc1cccc(F)c1)N1CC[C@@]2(CCCNC2)C1` the figure was > 20 µM (inactive); with `COc1ccccc1CN1CCCC2(CCN(C(C)=O)CC2)C1`, > 20 µM (inactive).
In the case of `CCNc1ncc2nc(-c3ccc(OC)cc3)c(=O)n(CCOC)c2n1`, the Potency is > 20 µM (inactive).
For the compound `COc1ccc(-n2c(=O)c(-c3cccs3)nc3cnc(OC)nc32)cc1`, the Potency was > 20 µM (inactive).
The value for `COc1ccccc1CN1CCCC2(CCN(C(=O)c3ccncc3)CC2)C1` was > 20 µM (inactive).
With `CCNc1ncc2ncc(=O)n(C3CC3)c2n1` the figure was > 20 µM (inactive); with `CC(C)NC(=O)N1CC2(CCN(S(=O)(=O)c3ccccc3)CC2)C1`, > 20 µM (inactive).
The value for `COC(=O)N1CCC2(CC1)CN(C(=O)Nc1cccc(C#N)c1)C2` was > 20 µM (inactive).
On to `COc1ccccc1-c1cncnc1NCCNC(C)=O`, for which the Potency is > 20 µM (inactive).
The value for `COc1ncc2nc(CCc3ccccc3)c(=O)n(CCC#N)c2n1` was > 20 µM (inactive); that for `CN1CCC2(CC1)CCN(C(=O)c1ccncc1)CC2` was > 20 µM (inactive); that for `O=S(=O)(c1ccccc1)N1CCC2(CCN(c3ccncc3)CC2)CC1` was > 20 µM (inactive).
With `FC(F)(F)c1ccccc1-c1nc(Nc2ccncc2)c2ccccc2n1` the figure was > 20 µM (inactive).
With `Cc1cccc(CNc2ccnc(-c3ccc(N(C)C)cc3)n2)c1` the figure was > 20 µM (inactive); with `COC(=O)N1CCC[C@@]2(CCN(Cc3cc(C(F)(F)F)cc(C(F)(F)F)c3)C2)C1`, > 20 µM (inactive); with `COc1ccccc1CNc1ncnc2ccc(-c3ccc(C(=O)N(C)C)cc3)cc12`, > 20 µM (inactive).
As for `Cc1nc2cnc(N3CCOCC3)nc2n(C[C@H]2CCCO2)c1=O`, the Potency is > 20 µM (inactive).
With `CCNc1ncc2ncc(=O)n(CCOC)c2n1` the figure was > 20 µM (inactive); with `COc1ccc(-c2nc3cnc(N4CCOCC4)nc3n(Cc3cccc(OC)c3)c2=O)cc1`, > 20 µM (inactive); with `COc1ccc(C(=O)N2CCC[C@@]3(CCN(Cc4cc(C(F)(F)F)cc(C(F)(F)F)c4)C3)C2)cc1`, > 20 µM (inactive).
The value for `COc1ccccc1-c1cncnc1Nc1ccc(F)cc1` was > 20 µM (inactive).
The value for `CS(=O)(=O)Nc1cccc(-c2nc(Nc3ccncc3)c3ccccc3n2)c1` was > 20 µM (inactive); that for `O=C(c1ccncc1)N1CCC2(CC1)CCN(c1ncccn1)CC2` was > 20 µM (inactive); that for `CS(=O)(=O)Nc1cccc(-c2nc(NCCN3CCOCC3)c3ccccc3n2)c1` was > 20 µM (inactive).
For the compound `COc1ccc(Oc2ncc3nc(C)c(=O)n(C4CC4)c3n2)cc1`, the Potency is > 20 µM (inactive).
Take `COc1ccc(CNc2ccnc(-c3ccoc3)n2)c(OC)c1`: the Potency was > 20 µM (inactive).
With `Cc1cccc(CNc2ncncc2-c2ccccc2Cl)c1` the figure was > 20 µM (inactive).
Take `O=C(c1cccc(F)c1)N1CCC2(CC1)CN(c1ncccn1)C2`: the Potency is > 20 µM (inactive).
With `CN(C)c1ncc2nc(-c3cc(F)cc(F)c3)c(=O)n(C[C@H]3CCCO3)c2n1` the figure was > 20 µM (inactive); with `COc1ccc(NC(=O)N2CC3(CCN(S(=O)(=O)c4ccccc4)CC3)C2)cc1`, > 20 µM (inactive); with `COc1ccccc1-c1cncnc1N(C)Cc1ccco1`, > 20 µM (inactive).
